# Assay results as given in PubChem BioAssay AID1053126 (Broad Institute, 2014).
# Potency and affinity values are given separately. Values without a mark were called inactive.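 Rule for the calls: active = cell killing with a fitted half-effect concentration at or below twice the top valid dose; inconclusive = flat curve with 30 to 70 percent drop, or poor fit; inactive = the rest.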
# Experiment: viability loss in HEK293T kidney cells – cell-based, ATP luminescence, cherry-pick, set 6, cytotoxicity control, dose response (AID 1053126);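 note: 0% = neutral control wells and -100% = mitoxantrone 10 µM positive control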
# Details: CellTiter-Glo ATP luminescence, 72 h; series mostly up to 26 µM; activity change, negative = cytotoxicity: at the top concentration
row,Compound,"activity change, negative = cytotoxicity"
1,CCCN1CCN(C(=O)c2ccc(CS(=O)c3ccc(Br)cc3)o2)CC1 (stereo not drawn),16.8%
2,CC(C)CCN1C(=O)c2cccc3c(N)ccc(c23)C1=O,-10.8%
3,COc1ccccc1C(=O)c1cc2ccc(O)cc2oc1=O,-13.3%
4,Cc1cc(OC(=O)c2ccccc2Cl)ccc1N1C(=O)CCC1=O,37.2%
5,CCCCn1nc(NC(=O)c2cccs2)c2cc3cc(OC)ccc3nc21,-8% [at 12 µM]
6,O=C(c1ccc(F)cc1)C1CCN(C(=O)Nc2ccccc2Cl)CC1,-6.61%
7,CC(=O)c1cc2ccc(O)cc2oc1=O,-5.76%
8,Cc1ccc(O)c(NC(=S)NC(=O)COc2ccc(Br)cc2)c1,17.8%
9,Cc1noc(C)c1S(=O)(=O)N(CC(=O)N1CCCCCC1)c1ccc(C(C)C)cc1,-16.6%
10,O=C(CCCn1c(=O)c2sccc2n(Cc2cc(=O)n3ccccc3n2)c1=O)NCc1ccco1,-9.89%
11,CCOc1ccc(S(=O)(=O)Nc2ccc(C(=O)N(CC)CC(=O)NCc3cccs3)cc2)cc1,-3.98%
12,CCn1c2ccccc2c(=O)c2ccccc21,-13.3%
13,CCN(CC)c1ccc2c(C)c(Cl)c(=O)oc2c1,15.3%
14,CCCCCCc1cc2cc(S(=O)(=O)c3ccc(F)cc3)c(=O)oc2cc1O,48.1% [at 12 µM]
15,C#CCOc1ccc(C2C(C#N)=C(N)Oc3cc(O)ccc32)cc1 (stereo not drawn),7.8%
16,Cc1cc(-n2c(=O)c(C#N)cc3c(=O)n4cccc(C)c4nc32)no1,-18.1%
17,Fc1ccc(-c2nc3ccccn3c2NCc2ccc3c(c2)OCO3)cc1,-10.2%
18,Nc1nc(-c2cc(O)ccc2[N+](=O)[O-])cc(-c2ccccc2)c1[N+](=O)[O-],1.04%
19,CCOc1ccc(-n2c(SCC(=O)Nc3nccs3)nnc2-c2ccoc2C)cc1,0.85%

row,Compound,"activity change, negative = cytotoxicity"
1,COc1ccc(C2C3=C(CCCC3=O)N(CC(=O)O)C3=C2C(=O)CCC3)cc1,5.62%
2,Clc1cccc(CN2CCN(Cc3nc(CCc4ccccc4)no3)CC2)c1,-15.3%
3,CC(=O)OC[C@@H]1CN(Cc2ccccc2)C[C@H](n2cnc3c(N(C)C(C)C)ncnc32)O1,-10.5%
4,CCN(CC)CCCNc1nc(C)cc(COC)c1C#N,-13.8%
5,Cc1ccc(-n2c(C)cc(/C=N/NC(=O)Cn3c4ccccc4c(=O)c4ccccc43)c2C)cc1,23.8%
6,NC(=O)c1cc([N+](=O)[O-])ccc1NCc1cccnc1,20.8%
7,Cc1cccn2c(=O)c(/C=C(\C#N)C(N)=O)c(Oc3ccccc3)nc12,-7.72%
8,Cc1c(C(=O)NCc2ccc3c(c2)OCCO3)sc(=O)n1Cc1ccccc1F,-6.29%
9,COc1cc(C(=O)NCCCNc2nc3c(C)cc(C)cc3cc2C#N)cc(OC)c1OC,7.6%
10,Cn1cccc1/C=N/NC(=O)c1sc2cc(Cl)ccc2c1Cl,-10.6%
11,C/C(=N\NC(=O)CC#N)c1cc2ccc(O)cc2oc1=O,12.9%
12,Cc1nc2ccc(S(=O)(=O)Nc3ccc(-c4nc5cccnc5s4)cc3)cc2s1,31.4%
13,CCOc1ccc(C2C(C#N)=C(N)Oc3cc(O)ccc32)cc1OCC (stereo not drawn),5.38%
14,COc1cccc(N2CCN(C(=O)C3CCCN(S(=O)(=O)c4cnc[nH]4)C3)CC2)c1 (stereo not drawn),34.1%
15,N#Cc1c2ccc(OCC(N)=O)cc2n2ccccc12,-5.42%
16,COc1ccc(C2C(C#N)=C(N)Oc3cc(O)ccc32)cc1Cl (stereo not drawn),6.37%
17,O=C(Cn1ccc([N+](=O)[O-])n1)N1CCCCCC1,-8.62%
18,Cn1cc(C(c2ccccc2OCC(=O)O)c2cn(C)c3ccccc23)c2ccccc21,-5.72%
19,CCN(CC)CCN1C2=C(C(=O)CC(C)(C)C2)C(c2cccc(F)c2)C2=C1CC(C)(C)CC2=O,-0.832%
